A selection: hits, their analogues and other compounds. The true share with any hit is near 2.4%.
D2 ag-1: Beta-Arrestin HTS for Positive Allosteric Modulators of the Human D2 Dopamine Receptor: Agonists | activation, % (test concentration not listed) | 360,000 tested, 0.084% active | DiscoveRx PathHunter D2 beta-arrestin, luminescence, 90 min; 100% = 57 uM dopamine signal | D(2) dopamine receptor (Homo sapiens), P14416 | AID 624465, 2012; in the data active means activation above about 40%; inconclusive means between about 15% and that limit
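Agonist mode: compounds alone added to overnight-plated D2 PathHunter cells for 90 min at 37 C, with 57 uM final dopamine (EC100) defining full response. Beta-arrestin recruitment detected by chemiluminescent reagent, read after 1 h at ambient temperature.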
D2 PAM-1: Beta-Arrestin HTS for Positive Allosteric Modulators of the Human D2 Dopamine Receptor: Potentiators; AID 624464, 2012; potentiation, % (concentration not given with the values); 360,000 tested, 0.23% active; DiscoveRx D2 beta-arrestin cells, luminescence, 90 min; 100% = 57 uM dopamine signal; D(2) dopamine receptor (Homo sapiens), P14416; in the data active means potentiation above about 50%; inconclusive means mostly about 30% to 49%
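PathHunter D2 cells, attached overnight at 37 deg C, received compound in DMSO plus dopamine at EC20 (50 nM final) for 90 min at 37 deg C. Beta-arrestin recruitment was read as luminescence after 1 h with detection reagent at ambient temperature.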
D2 PAM-2: HTS Assay for Positive Allosteric Modulators of the Human D2 Dopamine Receptor: Primary Screen for Potentiators. potentiation, % at 10 µM. HEK293 T-REx D2, calcium flux, EC20 dopamine potentiation. 340,000 tested, 0.34% active. D(2) dopamine receptor (Homo sapiens), P14416;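 active means potentiation over 3 SD above the plate norm, cut at about 30% in these data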
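Tetracycline-induced HEK293 T-REx cells force-coupled to calcium signalling expressed D2; compounds were pin-added after a 10 s baseline, read kinetically 180 s, then an EC20 dopamine challenge followed with a further 180 s calcium read.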
D2 ag-2: HTS Assay for Allosteric Agonists of the Human D2 Dopamine Receptor: Primary Screen for Agonists | HEK293 T-REx D2 cells, calcium flux agonist mode | activation, % at 2 µM | 340,000 tested, 0.53% active;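 active means activation over 3 SD above normal in the single-dose calcium agonist read, cut at about 30% in these data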
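HEK293 Trex D2 cells, tetracycline-induced, o/n 30 C 5% CO2; no-wash Ca dye, RT 30–90 min; 10-cycle baseline, 23 nl cpd added, kinetic Ca read 180 s; agonist hits = positive Ca response.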
D2 antag: HTS Assay for Allosteric Antagonists of the Human D2 Dopamine Receptor: Primary Screen for Antagonists | HEK293 TREx D2 cells, calcium flux, dopamine EC80 | inhibition, % at 10 µM | 340,000 tested, 2% active | AID 485344, 2010; in the data active means inhibition above about 30%; inactive means below that, where a call was filed
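Calcium flux kinetic readout in an inducible HEK293 TREx D2 line plated overnight at 30 C. After 180 s compound exposure, an EC80 dopamine challenge follows with another 180 s kinetic read to detect antagonism.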
D3 ag: qHTS of D3 Dopamine Receptor Agonist: D3 Dopamine Receptor B-arrestin Agonist Confirmatory Assay | 2,300 tested, 4% active | Potency, µM (highest dose often 76.9 µM), actives largely listed as activators | AID 720506, 2013 | DiscoveRx D3 beta-arrestin cells, luminescence, 90 min | shares compounds with D2 ag-2; further: nearly all actives have a fitted effect of over 70% in size
Target sequence (P35462 whole entry, looked up): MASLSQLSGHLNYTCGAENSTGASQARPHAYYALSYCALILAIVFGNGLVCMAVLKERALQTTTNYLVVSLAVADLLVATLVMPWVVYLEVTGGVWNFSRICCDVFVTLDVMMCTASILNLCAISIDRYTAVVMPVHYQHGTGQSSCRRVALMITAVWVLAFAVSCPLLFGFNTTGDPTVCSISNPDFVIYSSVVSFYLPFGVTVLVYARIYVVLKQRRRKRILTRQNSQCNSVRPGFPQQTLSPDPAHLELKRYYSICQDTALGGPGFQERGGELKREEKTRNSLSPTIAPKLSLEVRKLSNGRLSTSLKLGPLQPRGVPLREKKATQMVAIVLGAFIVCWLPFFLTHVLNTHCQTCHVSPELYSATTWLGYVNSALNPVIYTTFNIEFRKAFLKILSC
D2 ag-3: qHTS of D3 Dopamine Receptor Agonist: D2 Dopamine Receptor B-arrestin Agonist Counterscreen. 2,300 tested, 5.9% active. Potency, µM (series often up to 76.9 µM), actives largely listed as activators. shares compounds with D2 ag-2. AID 720507, 2013. DiscoveRx PathHunter D2 beta-arrestin, luminescence, 90 min; response scale: percent relative to full dopamine signal; further: nearly all actives have a fitted effect of over 70% in size
Each line names hits and unclear results; the compound was inactive in the other large screens (follow-up assays come after a bar, where shown). Unless noted, the call rests on the fitted dose curve; in most records, active means well fitted activation curve with a large enough effect; inconclusive means small, poorly fitted or top-dose-only effect; inactive means flat fitted curve, though single readings scatter.

Cc1cc(F)ccc1NCc1ccccc1-c1nnc(-c2ccccc2Cl)o1	none (no result: D2 ag-1, D2 PAM-1, D2 PAM-2, D2 antag)
Cc1ccc(NC(=O)CN2C(=O)CC(c3ccc(C)c(C)c3)=Nc3ccccc32)cc1	none (no result: D2 ag-1, D2 PAM-1, D2 antag)
CCOc1cc(CNC(=O)C2COc3ccccc3C2)cc(OCC)c1OCC (stereo not drawn)	none (no result: D2 ag-1, D2 PAM-1, D2 antag)
Cc1cc(F)cc(-c2cc(C(=O)NCC3CCCCC3)[nH]n2)c1	none (no result: D2 PAM-2, D2 ag-2, D2 antag)
Cc1c(N=c2scc(-c3ccccc3)n2CCO)c(=O)n(-c2ccccc2)n1C	none
CCOC(=O)c1c(C)c(C(=O)NCCCN2CCCC2=O)c(C)n1CC	D2 ag-2 62.0 | D3 ag inactive | D2 ag-3 inactive
CN(C)c1nc(SCC(=O)Nc2ccc(Cl)c(Cl)c2)nc(N2CCOCC2)n1	none (no result: D2 PAM-2)
COc1ccc(CC(=O)Nc2ccc(S(=O)(=O)NCC3CCCO3)cc2)cc1 (stereo not drawn)	D2 antag 32
CCOC(=O)CC1C(=O)NCCN1C(=O)c1ccc(C)cc1 (stereo not drawn)	none
CC1CCN(CCCCOc2ccc(C(=O)c3ccccc3)cc2)CC1	none (no result: D2 ag-2, D2 antag)
O=C(Nc1cccc(C(F)(F)F)c1)c1cc(S(=O)(=O)N2CCCC2)c[nH]1	none (no result: D2 ag-1, D2 PAM-1, D2 antag)
COc1ccc(C(=O)Nc2cccc(-c3nc4cccnc4s3)c2C)c(OC)c1	none (no result: D2 ag-1, D2 PAM-1, D2 antag)
Cc1c(C(=O)NC2CCC(C)CC2)oc2ccccc12 (stereo not drawn)	D2 ag-2 43 | D3 ag inactive | D2 ag-3 inactive
CC(NC(=O)C(=O)N1CCOCC1)C(c1cccs1)N1CCN(c2ccccc2)CC1 (stereo not drawn)	D2 ag-2 44.3 | D3 ag inactive | D2 ag-3 inactive
COc1cccc(C(=O)NNC(=O)CCN2CCN(c3ccccc3)CC2)c1	none (no result: D2 PAM-2, D2 ag-2, D2 antag)
O=C(c1cccc(C(F)(F)F)c1)C1CCCN(C(=O)Cn2cncn2)C1 (stereo not drawn)	none
O=C(c1cccnc1)N1CCN(Cc2ccc3c(c2)OCO3)CC1	none
CCOc1ccccc1NC(=O)Cn1ccn(Cc2ccc(C)cc2)c(=O)c1=O	none (no result: D2 ag-1, D2 PAM-1, D2 antag)
CN1CCN(Cc2cccc(Oc3ccccc3)c2)CC1	none
CCCCS(=O)(=O)NC(=O)C1(C)CCN1C(=O)C/C=C/c1ccccc1 (stereo not drawn)	none (no result: D2 PAM-2, D2 ag-2, D2 antag)
CSc1nc2ccccc2c(=O)n1C1CCOC(C)(C)C1 (stereo not drawn)	D2 ag-1 inconclusive | D3 ag inactive | D2 ag-3 inactive
COC(=O)Nc1ncc(CN2CCC(c3ccccc3)CC2)s1	D2 ag-2 85, D2 antag 98 | D3 ag inactive | D2 ag-3 inactive
Cc1ccc2[nH]c(=O)c(CN(C(=O)c3cccc([N+](=O)[O-])c3)C(C)C)cc2c1	D2 ag-2 50 | D3 ag inactive | D2 ag-3 inactive
COc1cc(OC)c(NC(=O)C2CCN(S(=O)(=O)c3ccc4c(c3)oc(=O)n4C)CC2)cc1Cl	none (no result: D2 ag-1, D2 PAM-1, D2 antag)
Cc1ccc(-n2[nH]c(C)c(C=Nc3ccc(S(=O)(=O)Nc4nc(C)cc(C)n4)cc3)c2=O)c(C)c1	none
